Only some compounds are listed: those with a hit (about 11% of all), similar ones and a draw of the others.
G9a block = G9a (human) methyltransferase inhibition | G9a H3K9 monomethylation, AlphaScreen, 2 h | Potency, µM (doses to about 102 µM), without a hit: at the highest dose activity, negative = inhibition, actives largely listed as inhibitors | 350,000 compounds, 8.8% hits; further: potency means the concentration at half of the fitted maximal effect; on the % scale 0 is the no-effect control and ±100 the full control effect; nearly all actives have a fitted effect of over 75% in size
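Step 1: enzyme (final 20 nM) with compound, 15 min RT. Step 2: substrate peptide 500 nM and SAM 20 uM, 2 h RT. Step 3: anti-H3K9me1 antibody and AlphaScreen beads, 10 min, then plate read.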
L3MBTL1 inh = blocks human L3MBTL1; Q9Y468; AlphaScreen L3MBTL1–H3K9me1 peptide binding; Potency, µM (top dose mostly 57.1 µM), inactives show at the top dose activity, negative = inhibition, actives largely listed as inhibitors; 230,000 compounds, 0.66% hits; AID 485360; further: potency means the concentration at half of the fitted maximal effect; on the % scale 0 is the no-effect control and ±100 the full control effect; nearly all actives have a fitted effect of over 60% in size
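Read-out is AlphaScreen signal from streptavidin donor and nickel chelate acceptor beads (10 ug/mL final each) bridging L3MBTL1 (50 nM) and biotinylated K9-monomethylated H3(1-15) peptide (75 nM), after 30 min compound exposure at room temperature.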
JMJD2A Tudor inh = JMJD2A Tudor domain (human) inhibition. Potency, µM (doses to about 114 µM), inactives show at the top dose activity change, negative = inhibition, most hits filed as inhibitors. AlphaScreen JMJD2A-Tudor / H3K4me3 peptide binding. AID 504339. 390,000 compounds, 4.4% hits. O75164; further: potency means the concentration at half of the fitted maximal effect; on the % scale 0 is the no-effect control and ±100 the full control effect; nearly all actives have a fitted effect of over 50% in size
BAZ2B block = BAZ2B (human) inhibition; 360,000 compounds, 4.4% hits; Potency, µM (doses to about 114 µM), for inactives: top-dose activity change, negative = inhibition, most hits filed as inhibitors; Q9UIF8; AlphaScreen BAZ2B-H3K14Ac peptide displacement; AID 504333; further: potency means the concentration at half of the fitted maximal effect; on the % scale 0 is the no-effect control and ±100 the full control effect; nearly all actives have a fitted effect of over 60% in size
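Compounds, titrated to a top concentration of 110 uM, were incubated 30 min at room temperature with preformed BAZ2B/acetyl-K14 H3 peptide complex (50 nM each). Proximity signal was measured by AlphaScreen after 20 min with beads.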
HP1b chromo inh = HP1-beta chromodomain-methylated histone interaction inhibition. P83916. AlphaScreen HP1-beta / biotin-H3K9me3 peptide binding. Potency, µM (doses to about 114 µM), for inactives: at the highest dose activity change, negative = inhibition, actives largely listed as inhibitors. 390,000 compounds, 0.56% hits; further: potency means the concentration at half of the fitted maximal effect; nearly all actives have a fitted effect of over 70% in size
Target sequence (P83916 whole entry, looked up): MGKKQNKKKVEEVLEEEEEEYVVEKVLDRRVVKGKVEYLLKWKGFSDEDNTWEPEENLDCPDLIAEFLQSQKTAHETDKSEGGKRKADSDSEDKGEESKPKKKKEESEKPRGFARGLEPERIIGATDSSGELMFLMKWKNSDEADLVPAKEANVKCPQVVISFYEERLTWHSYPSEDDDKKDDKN
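AlphaScreen: HP1-beta (50 nM) preformed 30 min with biotin-H3(1-18)K9me3 peptide (50 nM) in PBS pH 7.4, 0.01% Tween-20. Compound added for 30 min at RT, then streptavidin donor/nickel chelate acceptor beads (10 ug/mL) for 30 min.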
PI5P4K alpha inh = inhibitors of human PI5P4K alpha. P48426. PI5P4Kalpha enzyme, ADP-Glo luminescence, 60 min; hits give low values. max response, %. 330,000 compounds, 1.2% hits. AID 652105; active means max response of -50% or lower; inconclusive means between -30% and -50%; inactive means -30% or higher; further: value at the top dose of about 77 µM; on the % scale 0 is the no-effect control and ±100 the full control effect
Target sequence (P48426 whole entry, looked up): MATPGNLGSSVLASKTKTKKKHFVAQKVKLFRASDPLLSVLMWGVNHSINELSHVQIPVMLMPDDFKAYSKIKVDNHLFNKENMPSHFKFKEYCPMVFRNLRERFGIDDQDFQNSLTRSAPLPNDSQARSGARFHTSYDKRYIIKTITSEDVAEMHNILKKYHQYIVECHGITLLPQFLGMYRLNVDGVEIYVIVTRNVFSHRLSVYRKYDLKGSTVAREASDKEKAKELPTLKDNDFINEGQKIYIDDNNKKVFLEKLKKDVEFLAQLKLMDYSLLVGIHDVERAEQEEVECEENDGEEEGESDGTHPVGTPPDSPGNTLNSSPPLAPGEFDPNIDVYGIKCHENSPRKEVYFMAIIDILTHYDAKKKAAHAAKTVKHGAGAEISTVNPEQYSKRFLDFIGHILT
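Luminescence from ADP-Glo served as readout of PI5P4Kalpha activity in a qHTS format. Reaction: enzyme, substrate, compound, ATP at 5 microM final, 60 min at RT.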
An asterisk follows results filed as active; u = inconclusive; x = no result given; [ ] = dose if it differs, or a comment. Unless noted, the call rests on the fitted dose curve; in most records, active means well fitted inhibition curve with a large enough effect; inconclusive means small, poorly fitted or top-dose-only effect; inactive means no such curve, though single readings can be large or run the other way.

SMILES | G9a block | L3MBTL1 inh | JMJD2A Tudor inh | BAZ2B block | HP1b chromo inh | PI5P4K alpha inh
COc1ccc(NC(=O)C(=O)Nc2cccc3cccnc23)cc1OC | x | 1.9% | -18.8% | -6.6% | 34.1% | -1.0
O/C(=C\c1nc2ccccc2nc1/C=C(\O)c1ccccc1)c1ccccc1 | u | x | u | 4.47µM* | -16.2% | -6.2
Cc1c(C(=O)Nc2cccc(-c3nc4ccccc4s3)c2)oc2ccccc12 | -23.3%[59 µM] | x | 4.3% | -6.6% | 9.8% | x
Cc1ccc(Cn2c(=O)n(Cc3ccccc3Cl)c(=O)c3cccnc32)cc1 | -1.1%[59 µM] | x | 1.1% | 2.2% | 49.3% | x
Cc1nc(N2C(=O)C(=O)/C(=C(/O)c3ccccc3)C2c2ccco2)sc1C (stereo unspecified) | u | -4.1% | u | -0.4% | 5.4% | -14.6
COc1ccc2[nH]c3c(c2c1)CCN1C(=O)C(CC(=O)NCC24CC5CC(CC(C5)C2)C4)C[C@H](C(=O)N2CCOCC2)[C@@]31CCC1CCCC1 (stereo partly specified) | x | -0.6% | 39.8µM* | x | -5.6% | -24.2
Cc1cccc(Nc2nnc(SCC(=O)c3ccc(Br)s3)s2)c1C | 4.47µM* | -14.0% | -12.5% | -35.6% | 25.6% | -10.4
O=c1[nH]c2ccccc2n2c(C(F)(F)F)nnc12 | 8.9%[2.33 µM] | x | 2.8% | 6.8% | 41.6% | 2.4
COC(=O)C1=C[C@@H](C(=O)OC)C2C3=C(C(=O)[C@@]2(C)NC(=O)c2ccccc2)[C@H](c2ccccc2)n2c(=O)n(-c4ccccc4)c(=O)n2[C@@H]3C1 (stereo partly specified) | x | x | -31.0% | x | 8.1% | x
CCOCCn1ccc2c(OCC(=O)Nc3ccc(C(N)=O)cc3)cccc2c1=O | 10.4%[59 µM] | x | -3.6% | -6.6% | 6.8% | x
COC(=O)c1cc(NC(=O)c2cc3c(-c4ccccc4F)nn(C)c3s2)cc(C(=O)OC)c1 | 4.6%[59 µM] | x | -16.9% | -22.0% | 13.8% | x
COc1cccc(C(NC(C)=O)c2ccc3cccnc3c2O)c1 (stereo unspecified) | u | u | 56.2µM* | 17.8µM* | -1.3% | -1.8
CCOC(=O)C1CCCN(C2CC(=O)N(c3ccc(N4C(=O)CC(N5CCCC(C(=O)OCC)C5)C4=O)cc3)C2=O)C1 (stereo unspecified) | 31.6µM* | -1.4%[11.4 µM] | -2.9% | 50.1µM* | 41.7% | -0.9
COC(=O)Nc1ccc(=O)n(Cc2c(Cl)cccc2Cl)c1 | 70.8µM* | -6.4% | -11.9% | -23.7% | 9.9% | -7.2
CC(C)c1noc(-c2ccccc2OCC(=O)Nc2ccc([N+](=O)[O-])cc2)n1 | u | x | -14.9% | -11.0% | 31.4% | x
COc1cc2nc(N(C)CCCNC(=O)[C@@H]3CCCO3)nc(N)c2cc1OC | 10.6%[21.5 µM] | x | x | x | x | x
Cc1sc(NC(=O)c2ccco2)c(CN2CCN(c3ccccn3)CC2)c1C | u | -4.5% | u | u | u | -0.4
FC(F)(F)c1ccccc1/C=N/N1CCN(Cc2ccccc2)CC1 | 7.08µM* | -4.5% | 44.7µM* | 39.8µM* | -23.0% | 17.2
CC(C(=O)Nc1ccc(S(=O)(=O)N2CCCC2)cc1)N(C)CC(=O)Nc1cccc(F)c1 (stereo unspecified) | x | 5.6% | -5.9% | x | 19.7% | 0.4
COc1ccc(/C=C2\CCC/C(=C\C=N\N(C)C)C2=O)cc1 | u | u | 31.6µM* | 31.6µM* | u | -0.5
CCc1ccc(N=c2c([N+](=O)[O-])nn(-c3ccccc3)n2O)cc1 | u | x | 44.7µM* | 31.6µM* | u | x
O=C(N/N=C/c1ccc(OCc2ccccc2)cc1)c1cc[n+](Cc2ccccc2)cc1 | 70.8µM* | -26.3% | u | -12.3% | -2.4% | -4.9
O=C1C(NS(=O)(=O)c2cccs2)=C(N2CCN(c3cccc(C(F)(F)F)c3)CC2)C(=O)c2ccccc21 | u | x | 39.8µM* | 10µM* | u | 6.1
Cn1c(SCc2ccccc2)nnc1-c1cnccn1 | x | -9.3% | -3.6% | -17.8% | 20.0% | x
CC1(C)C=Cc2c(c3c(c4c(=O)c(-c5ccc(O)cc5)coc24)OC(C)(C)CC3)O1 | u | -9.6% | u | -26.8% | -9.3% | -28.1
SMILES | G9a block | L3MBTL1 inh | JMJD2A Tudor inh | BAZ2B block | HP1b chromo inh | PI5P4K alpha inh
COC(=O)C1=C(C)N(CCCC(=O)O)C(=O)NC1c1ccc([N+](=O)[O-])cc1 (stereo unspecified) | x | x | -16.2% | x | 28.4% | -100.9*
[O-][n+]1ccccc1SSc1cccc[n+]1[O-] | 1.26µM* | x | x | x | x | x
CCOc1ccc(NC(=O)/C(C#N)=C/c2ccc(N3CCCC3)c(C)c2)cc1 | 1.6%[59 µM] | -16.2% | -8.9% | 1.5% | 17.3% | -7.8
O=C(Nc1ccc(N2CCCCC2)cc1)c1ccccn1 | 44.7µM* | -9.1% | u | u | u | -23.6
CC(=O)n1nc(-c2ccco2)nc1SCc1ccccc1 | 44.7µM* | -6.3% | -16.2% | -29.4% | 9.9% | -15.7
C#CCOCCOCCOCCNc1nc(N2CCN(C(=O)C([C@@H](C)CC)n3cc(C(N)CO)nn3)CC2)nc(N2CCN(C(=O)[C@H](CCC(=O)O)n3cc(C(N)CC(C)C)nn3)CC2)n1 (stereo partly specified) | -0.8%[12.7 µM] | -10.9% | 50.1µM* | 50.1µM* | 62.0% | -0.8
COc1cc(OC)c(NC(=O)CCCn2nc(C)c3sc4ccccc4c3c2=O)cc1Cl | 14.1µM* | x | u | u | -14.2% | x
COc1ccc(CCNC(=O)CCCCCn2c(=O)[nH]c3cc(OC)c(OC)cc3c2=O)cc1OC | 4.0%[59 µM] | x | -16.0% | -7.9% | 36.6% | x
CC1CCN(c2oc(-c3ccccc3Cl)nc2C#N)CC1 | 10µM* | u | u | 10µM* | u | 22.5
Nc1c(C(=O)NCCc2ccccc2)sc2nc(N3CCOCC3)c3c(c12)CCCC3 | 15.8µM* | 18.8% | -5.9% | -1.1% | 79.3% | -7.8
Cc1oc(/N=C/c2ccccc2)c(C#N)c1C | u | -1.5% | -6.8% | -31.5% | -2.4% | 2.9
COc1ccc(CCNC(c2ccc(F)cc2)c2nnc(-c3ccccc3Cl)o2)cc1OC (stereo unspecified) | -37.3%[59 µM] | x | -33.6% | -20.4% | 14.0% | x
O=C(O)c1cccc(NC2=C(N3CCOCC3)C(=O)c3ccccc3C2=O)c1 | 2.82µM* | -13.6% | -23.1% | u | -4.4% | -9.8
CCN1/C(=C\c2ccc3cc(C)ccc3[n+]2CC)Sc2cc(C)c(C)cc21 | 20µM* | u | u | x | u | -11.8

Source: PubChem (National Center for Advancing Translational Sciences (NCATS))
